# About 22,000 (6.9%) of roughly 320,000 compounds were called active. A call without a number means that no potency is given here. Roughly 27% stayed inconclusive and do not appear here. The full list was thinned out, with actives kept by preference. Unmarked numbers belong to inactive results. The call rests on the fitted dose curve; in most records, active means well fitted inhibition curve with a large enough effect; inconclusive means small, poorly fitted or top-dose-only effect, or another doubt; inactive means no such curve, though single readings can be large or run the other way.
# Assay: Primary qHTS for delayed death inhibitors of the malarial parasite plastid, 96 hour incubation
# Conditions: P. falciparum luciferase reporter growth; series mostly up to 28.7 µM
# In short: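 P. falciparum expressing integrated firefly luciferase grown in erythrocytes (2% hematocrit, 0.05% parasitemia final) with compounds for 96 hours at 37 C, 5% CO2. Growth inhibition read as loss of luminescence after adding luciferase detection reagent.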
# Potency means the concentration at half of the fitted maximal effect.
SMILES,Potency,"activity change, negative = inhibition"
CN(C)c1ccc(S(=O)(=O)NCC(=O)NCC2CCCCC2)cc1[N+](=O)[O-],inactive,
NC(=O)c1c(NC(=O)CSc2nc(N)cc(=O)[nH]2)sc2c1CCCC2,inactive,
Cc1ccc(CCNC(=O)c2ccc3nc4ccccc4c(=O)n3c2)cc1,inactive,
CC1CC(=O)N(CC(=O)Nc2cccc(Cl)c2)c2ccccc2S1(=O)=O (stereo unspecified),inactive,
COc1ccc(-c2nnn(CC(=O)N(CCO)C(C(=O)NC3CCCC3)c3ccc(F)cc3)n2)cc1 (stereo unspecified),inactive,
Cc1ccc(NC(=O)NNC(=O)c2sccc2-n2cccc2)cc1,inactive,
COc1ccc(C(C)=O)cc1COc1ccc(Cl)c(C)c1,inactive,
CCCn1c(N)c(N(CCOC)C(=O)C2CCCC2)c(=O)[nH]c1=O,inactive,
C=CCc1cccc(/C=N/NC(=O)COc2ccc(-n3cnnn3)cc2)c1O,inactive,
O=C(CN1CCN(S(=O)(=O)/C=C/c2ccccc2)CC1)Nc1ccc(N2CCOCC2)cc1,inactive,
Cc1cc(=O)cc(C)n1-c1ccc(Cl)c(Cl)c1,inactive,
COCCN(CCOC)c1nc(N)c2c(N)nc3c(c2c1C#N)CC(=O)N3Cc1ccc(Cl)cc1,2.62 µM (active),
CN(C(=O)c1ccccn1)c1nnc(-c2ccccn2)s1,inactive,
CCn1cc(/C=C(\NC(=O)c2cc(OC)c(OC)c(OC)c2)C(=O)N2CCN(C)CC2)c2ccccc21,inactive,
CCCCn1c(N)c(N(CCOC)C(=O)COc2c(C)cccc2C)c(=O)[nH]c1=O,inactive,
O=C(Cn1c(=O)n(Cc2ccco2)c(=O)c2ccccc21)NCC1CCCO1 (stereo unspecified),inactive,
S=C(NCc1ccc(Cl)cc1)NC12CC3CC(CC(C3)C1)C2,11.7 µM (active),
COc1ccc(N2CCN(C(=O)c3cccs3)CC2)cc1,13.1 µM (active),
CCOC(=O)c1[nH]cnc1C(=O)Nc1ccccc1C,inactive,
CCOc1ccc(S(=O)(=O)N2CCCC(C(=O)N3CCC(C(N)=O)CC3)C2)cc1Cl (stereo unspecified),inactive,
CC(Oc1ccc(F)cc1)C(=O)Nc1cc(S(=O)(=O)N2CCOCC2)ccc1N1CCN(C)CC1 (stereo unspecified),inactive,
C/C=C(/C)C(=O)Nc1cccc(C2=NOC3(C2)C[C@@H](C(N)=O)N(C(=O)C2(C)CC2)C3)c1 (stereo partly specified),inactive,
COc1ccc(/C=C/C(=O)NC(=S)NN2CCCCC2c2cccnc2)cc1 (stereo unspecified),13.1 µM (active),
COc1ccc(N2CCN(C(=O)CNS(=O)(=O)c3ccc(C)c(C)c3)CC2)cc1,,-44% [at 5.75 µM]
COc1ccc(/C=C/c2nnc(NC(=O)C(C)C)s2)cc1,inactive,
c1ccc(C2=Nc3cccc4cccc(c34)N2)cc1,11.7 µM (active),

SMILES,Potency,"activity change, negative = inhibition"
c1ccc2c(c1)CSc1sccc1C2=C1CCNCC1,10.4 µM (active),
COc1cccc(NC(=O)N2C3CCCC2CC(NC(C)=O)C3)c1 (stereo unspecified),inactive,
O=C(Nc1cc2c3c(c1)CC(=O)N3CCC2)c1ccccc1F,inactive,
Cc1nc2nc(COc3ccccc3)[nH]n2c(=O)c1Cc1ccccc1,inactive,
CCCCc1nc2cc(C(=O)NCCc3cnn(C)c3)ccc2o1,7.38 µM (active),
COc1ccccc1C(=O)NC(=S)NC12CC3CC(CC(C3)C1)C2,inactive,
COc1cccc(CNC(=O)Cn2c(=O)oc3cc(S(=O)(=O)N4CCCCC4)ccc32)c1,inactive,
COc1ccc(/C=C/C(=O)N2CCCC2)cc1OC,inactive,
CC(=O)Nc1ccc(OCC(O)CN2CCN(c3ccccc3Cl)CC2)cc1 (stereo unspecified),3.7 µM (active),
CCOc1ccc(N(CC(=O)Nc2ccccc2F)S(=O)(=O)c2c(C)[nH]c(=O)[nH]c2=O)cc1,inactive,
CCNc1ccc(C(=O)OCC(=O)N2c3ccccc3NC(=O)C2(C)C)cc1[N+](=O)[O-],9.28 µM (active),
COc1ccc(CN(C)C(=O)c2cc(-c3ccc(C)cc3C)nc3ccccc23)c(OC)c1OC,13.1 µM (active),
O=C(CN1C(=O)NC2(CCCC2)C1=O)OCCOc1ccc(F)cc1,inactive,
Cc1c(C(=O)N(C)CCc2cnn(C)c2)oc2c(F)cccc12,inactive,
COc1ccc(-c2nc(CS(=O)CC(=O)N3CCC4(CC3)OCCO4)c(C)o2)cc1 (stereo unspecified),inactive,
Cc1ccc(C(C)C)cc1OCCN1CCCC1,inactive,
COCCNC(=O)NC(=O)COC(=O)C1(c2ccc(Cl)cc2)CC1,inactive,
CN(C)c1nc(NN)nc(Nc2ccc(F)cc2)n1,inactive,
O=C(NCCS(=O)(=O)NCc1ccc(F)cc1)c1ccccc1,inactive,
Cc1ccc(C)c(OCCC(=O)OCC(=O)N2CCN(c3ccccc3)CC2)c1,inactive,
C#CCOCCOCCOCCNc1nc(N2CCN(C(=O)[C@H](C(C)C)n3cc(CCO)nn3)CC2)nc(N2CCN(C(=O)[C@H](C(C)C)n3cc(CCO)nn3)CC2)n1,inactive,
O=C(NCCCN1CCOCC1)c1cnn2c(-c3ccccc3)cc(-c3ccccc3)nc12,9.28 µM (active),
COc1cccc(N(CC(=O)NC2CCCC2)C(=O)CCCC(=O)Nc2ccccn2)c1,inactive,
Cc1ccc(S(=O)(=O)Oc2ccc(/C=N/NC(=O)c3ccncc3)cc2)cc1,inactive,
O=C(Nc1ccc(-n2cccn2)cc1)C1CCN(Cc2ccsc2)CC1,inactive,
